Compounds with a hit are over-represented: about 6.6% of the library has one in this group of screens.
HT1080 IDH1KD tx – qHTS for induction of synthetic lethality in tumor cells producing 2HG: qHTS for the HT-1080-IDH1KD cell line | HT-1080 IDH1 knockdown viability, ATP luminescence, 48 h | Potency, µM (titrated, usually from 46.1 µM), actives largely listed as cytotoxic | hit rate 2% among 360,000 | AID 686971, 2013
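Using the IDH1-knockdown HT-1080 line run in the same batch and compound series as the NT line, viability after 48 h at 37 °C was determined by CellTiter-Glo luminescence and expressed as % activity.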
KB-3-1 tox – qHTS assay for MDR1-selective chemotherapeutics: Primary screen using the parental adenocarcinoma cell KB-3-1; KB-3-1 viability, CellTiter-Glo ATP luminescence, 72 h; Potency, µM (doses to about 46.1 µM), most hits filed as cytotoxic; hit rate 1.4% among 400,000; further: nearly all actives have a fitted effect of over 60% in size
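72 h, 37 °C compound treatment of KB-3-1 parental cells; CellTiter-Glo added, 10 min, luminescence read. Data corrected against DMSO-only plates and normalized before curve fitting.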
TGFb SMAD3 inh – qHTS for Inhibitors of TGF-b; HepG2 CAGA-GFP TGF-b/SMAD3 reporter, GFP fluorescence, 18 h; TGF-beta stimulated, 500 pg/mL final; Potency, µM (highest dose often 46.1 µM), most hits filed as inhibitors; hit rate 1.2% among 410,000; AID 588855, 2011; further: nearly all actives have a fitted effect of over 65% in size
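Per well, imaged GFP fluorescence of HEPG2 CAGA-GFP cells gives the signal; cells get compound, then TGF-beta (500 pg/mL final), 18 h at 37 degrees C; %Activity versus -TGF-beta and +DMSO controls.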
HT1080NT lethal – qHTS for induction of synthetic lethality in tumor cells producing 2HG: qHTS for the HT-1080-NT fibrosarcoma cell line. Potency, µM (highest dose often 46.1 µM), usual class: cytotoxic. AID 686970, 2013. HT-1080-NT fibrosarcoma viability, CellTiter-Glo ATP luminescence, 48 h. hit rate 1.6% among 360,000;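 further: NT is the 2HG producing partner of a matched IDH1 knockdown line; nearly all actives have a fitted effect of over 55% in size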
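HT-1080-NT fibrosarcoma cells (2HG-overproducing), 750 cells/well in RPMI with 5% FBS, dosed after 2 h and incubated 48 h at 37C. CellTiter-Glo luminescence normalized to DMSO and no-cell wells; concentration-response curves fitted and classed.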
KB-V1 MDR tox – qHTS assay for MDR1-selective chemotherapeutics: Primary screen using the drug-selected MDR subline cells KB-V1; KB-V1 MDR cells viability, CellTiter-Glo, 72 h; hit rate 3.4% among 400,000; Potency, µM (series often up to 46.1 µM), most hits filed as cytotoxic; further: nearly all actives have a fitted effect of over 60% in size
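Cells of the MDR subline KB-V1 are plated, dosed with compound at multiple concentrations, and incubated 72 h at 37 degrees C; CellTiter-Glo is then added and luminescence read after 10 min.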
HepG2 tox-1 – qHTS for Inhibitors of TGF-b: Cytotox Counterscreen | hit rate 0.76% among 410,000 | HepG2 CAGA-GFP viability, ATP luminescence, 18 h | Potency, µM (titrated, usually from 46.1 µM), most hits filed as cytotoxic
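HepG2 CAGA-GFP cells (1000/well, DMEM with 1% FBS) received compound, then TGF-beta at 500 pg/mL final, and were incubated 18 hours at 37 degrees C. Viability was read by CellTiter-Glo luminescence. Media-only wells were set as complete cell-killing and DMSO as no toxicity.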
TGFb confirm – qHTS for Inhibitors of TGF-b: Confirmation of Cherry Picks; shares compounds with TGFb SMAD3 inh; HepG2 CAGA-GFP TGF-b reporter, GFP fluorescence, 18 h; cells stimulated with TGF-beta, 500 pg/mL; Potency, µM (highest dose often 46.1 µM), usual class: inhibitors; hit rate 63% among 1,600; AID 720534, 2013; further: nearly all actives have a fitted effect of over 65% in size
HepG2 tox-2 – qHTS for Inhibitors of TGF-b: Cytotox Counterscreen for Cherry Picks | shares compounds with TGFb SMAD3 inh | HepG2 CAGA-GFP viability, ATP luminescence, 18 h; cells stimulated with TGF-beta, 500 pg/mL | Potency, µM (titrated, usually from 46.1 µM), most hits filed as inhibitors | hit rate 27% among 1,600; further: nearly all actives have a fitted effect of over 70% in size
CCL64 TGFb inh – qHTS for Inhibitors of TGF-b: CCL64 Cells Orthogonal Assay for Cherry Picks. shares compounds with TGFb SMAD3 inh. CCL64 CAGA-GFP reporter, TGF-b stimulated, GFP fluorescence, 18 h. Potency, µM (titrated, usually from 46.1 µM), most hits filed as inhibitors. hit rate 41% among 1,600. AID 720536, 2013; further: nearly all actives have a fitted effect of over 65% in size
TGFb COP inh – qHTS for Inhibitors of TGF-b: Hit Validation in HepG2 Cells using COP promoter. shares compounds with TGFb SMAD3 inh. HepG2 COP-GFP TGF-b reporter, GFP fluorescence, 18 h; cells stimulated by added recombinant TGF-beta. Potency, µM (highest dose often 46.1 µM), usual class: inhibitors. hit rate 3% among 1,600; further: nearly all actives have a fitted effect of over 70% in size
Numbers stand for hits. The call rests on the fitted dose curve; in most records, active means well fitted curve in the direction sought with a large enough effect; inconclusive means small, poorly fitted or top-dose-only effect, or another doubt; inactive means no such curve, though single readings can be large; an effect the other way counts as inactive or inconclusive.

For O=[N+]([O-])c1c(NCCCO)cc(Sc2nc3ccccc3s2)c2nonc12 the results were HT1080 IDH1KD tx 6.31µM, KB-3-1 tox inactive, TGFb SMAD3 inh 17.8µM, HT1080NT lethal 11.2µM, KB-V1 MDR tox inactive, HepG2 tox-1 inactive, TGFb confirm inconclusive, HepG2 tox-2 16.4µM, CCL64 TGFb inh 6.51µM and TGFb COP inh 16.4µM.
CCC(C(=O)NCCc1ccc(Cl)cc1)n1ccc2cc(S(=O)(=O)N3CCCCC3)ccc21 (stereo not drawn) was read as KB-3-1 tox inconclusive, TGFb SMAD3 inh inactive, KB-V1 MDR tox inactive and HepG2 tox-1 inactive.
`COc1cccc(-c2nc(CS(=O)(=O)CC(=O)NCCc3cc(OC)ccc3OC)c(C)o2)c1` gave HT1080 IDH1KD tx inactive, KB-3-1 tox inconclusive, TGFb SMAD3 inh inactive, HT1080NT lethal inactive, KB-V1 MDR tox inconclusive and HepG2 tox-1 inactive.
For CCC1Nc2ncnc(N3CCc4ccccc4C3)c2N(Cc2ccc(Br)cc2)C1=O (stereo not drawn) the results were HT1080 IDH1KD tx inconclusive, KB-3-1 tox inconclusive, TGFb SMAD3 inh 13µM, HT1080NT lethal inconclusive, KB-V1 MDR tox inconclusive, HepG2 tox-1 inactive, TGFb confirm 18µM, HepG2 tox-2 18µM, CCL64 TGFb inh inactive and TGFb COP inh inactive.
`Cc1ccc(NC(=O)c2ccccc2NS(=O)(=O)c2ccc(Cl)s2)cc1S(=O)(=O)N1CCOCC1` gave HT1080 IDH1KD tx inconclusive, KB-3-1 tox inactive, TGFb SMAD3 inh inconclusive, HT1080NT lethal inconclusive, KB-V1 MDR tox 20.6µM, HepG2 tox-1 inactive, TGFb confirm 13µM, HepG2 tox-2 inconclusive, CCL64 TGFb inh 8.2µM and TGFb COP inh inactive.

Assay outcomes (PubChem BioAssay)
